# In PubChem BioAssay:
# A number with no mark means an inactive call. No rule for the calls is given here.
# Test system: Aerobactin synthetase IucA (Klebsiella pneumoniae hvKP1)
# Assay: IucA enzyme inhibition, primary screen, biochemical, Spectrum library (AID 1346200);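 also: 100% = wells without compound and 0% = wells lacking enzyme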
# Details: malachite green pyrophosphate, A620, at 8 µM, hits give low values
row,SMILES,activity remaining [%]
1,O=c1oc2c(O)c(O)cc3c(=O)oc4c(O)c(O)cc1c4c23,91.8
2,CC(=O)Oc1ccc2c(c1)CCC1C2CC[C@@]2(C)C1CC[C@@H]2OC(C)=O (stereo not given in full),120
3,Cc1cc(C)nc(NS(=O)(=O)c2ccc(N)cc2)n1,111
4,CN1C(CC(=O)c2ccccc2)CCCC1CC(O)c1ccccc1 (stereo not given),108
5,COc1cc(O)c(C(=O)/C=C/c2ccc(OC)c(O)c2)c(OC)c1,105
6,FC(F)(F)COCC(F)(F)F,120
7,CC1=C2[C@](C)(C=CC1=O)C[C@H](O)[C@H]1[C@H](C)C(=O)O[C@]21C,107
8,CC12OC(=O)CC3C(C)(C)[C@H](O)C=C[C@]3(C)C1CC[C@]1(C)C2=CC(=O)O[C@H]1c1ccoc1 (stereo not given in full),118
9,NC(Cc1c[nH]c2ccccc12)C(=O)O (stereo not given),107
10,O=c1cccc2ccc(O)c(O)c2c1O,86.6
11,CCOc1nc2cccc(C(=O)OC(C)OC(=O)OC3CCCCC3)c2n1Cc1ccc(-c2ccccc2-c2nn[nH]n2)cc1 (stereo not given),104
12,CC1(C)CC[C@]2(C(=O)O)CC[C@]3(C)C(=CCC4[C@@]5(C)CC[C@H](O)[C@@](C)(CO)C5CC[C@]43C)C2C1 (stereo not given in full),97.3
13,CCCCCC(C)N (stereo not given),111
14,C[C@@H]1CC[C@@]2(OC1)O[C@H]1CC3C4CC[C@H]5C[C@@H](O)CC[C@]5(C)C4CC[C@]3(C)[C@H]1[C@@H]2C (stereo not given in full),101
15,C[C@]12C=CC(=O)C=C1CCC1C2[C@@H](O)C[C@@]2(C)C1CC[C@]2(O)C(=O)COC(=O)CCC(=O)O (stereo not given in full),111
16,COc1ccc2cc1Oc1ccc(cc1)C[C@H]1c3c(cc4c(c3Oc3cc5c(cc3OC)CCN(C)[C@@H]5C2)OCO4)CCN1C,115
17,COc1cc(C(C)=O)cc(OC)c1O,94.5
18,Cc1cc(-n2c(=O)[nH]c(=O)n(C)c2=O)ccc1Oc1ccc(SC(F)(F)F)cc1,109
19,CC(=O)c1c(O)c(C)c(O)c2c1OC1=CC(=O)C(C(C)=O)C(=O)C12C (stereo not given),94.6
20,O=C(/C=C/C(=O)Oc1ccccc1C(=O)O)Oc1ccccc1C(=O)O,92

row,SMILES,activity remaining [%]
1,COC(=O)[C@H](c1ccccc1Cl)N1CCc2sccc2C1,119
2,CC(=O)O[C@H]1C[C@@H](OC(C)=O)C(C)(C)C2C[C@@H](OC(C)=O)[C@@]3(C)C4=CC(=O)O[C@@H](c5ccoc5)[C@]4(C)CCC3[C@]21C (stereo not given in full),102
3,CCCCCN=C(N)N/N=C/c1c[nH]c2ccc(OC)cc12,108
4,CCCC1O[C@@H]2CC3C4CCC5=CC(=O)C=CC5(C)C4[C@@H](O)CC3(C)[C@]2(C(=O)CO)O1 (stereo not given in full),115
5,COC(=O)C[C@H]1C(C)(C)C(=O)[C@@H]2CC3C4=CC(=O)O[C@@H](c5ccoc5)[C@]4(C)CCC3C1(C)C2=O (stereo not given in full),120
6,CC1=CC2C(C(C)C)CCC(C)(O)C2CC1 (stereo not given),89.3
7,CC(=O)Oc1ccc(C(c2ccc(OC(C)=O)cc2)c2ccccn2)cc1,82.7
8,CC1(C)S[C@@H]2[C@H](NC(=O)C(C(=O)O)c3ccccc3)C(=O)N2[C@H]1C(=O)O (stereo not given in full),114
9,C=C[C@@](C)(O)CCC1C(=C)C[C@H](O)C2C(C)(C)CCCC12C (stereo not given in full),123
10,O=C(O)c1ccc2c(c1)OCO2,101
11,COc1c2ccoc2nc2c(OC)c(OCC(O)C(C)(C)O)ccc12 (stereo not given),98
12,N[C@H](Cc1ccccc1)C(=O)O,122
13,O=C(O)c1ccccc1O,121
14,CC(=O)NS(=O)(=O)c1ccc(N)cc1,126
15,CCCCCC(O)C1C(=O)OC(C)C(O)/C=C/C=C/C=C/C=C/C=C(\C)C(O)CC(O)CC(O)CC(O)CC(O)CC(O)CC1O (stereo not given),118
16,CCCCC(=O)O[C@]1(C(=O)CO)CCC2C3CCC4=CC(=O)CC[C@]4(C)C3[C@@H](O)C[C@@]21C (stereo not given in full),111
17,CC(C)c1nc(N(C)S(C)(=O)=O)nc(-c2ccc(F)cc2)c1/C=C/[C@@H](O)C[C@@H](O)CC(=O)O,124
18,C=CCSCC1Nc2cc(Cl)c(S(N)(=O)=O)cc2S(=O)(=O)N1 (stereo not given),91.6
19,COc1ccccc1/C=C\C(=O)O,90.4
20,Nc1ccc(C(=O)O)cc1,124
